This note sets out measurements from PubChem BioAssay (NCATS).

Values without a mark were called inactive. Results filed as inconclusive are left out. The source made the active and inactive calls. Unless noted, calls come from the whole dose curve; as a rule, active = well fitted curve in the direction sought with a large enough effect; inconclusive = small, poorly fitted or top-dose-only effect, or another doubt; inactive = no such curve, though single readings can be large; an effect the other way counts as inactive or inconclusive.

For assay [1], the target named is Rap guanine nucleotide exchange factor 3 (Homo sapiens) (UniProt O95398). Put plainly: Confirmatory qHTS for antagonist of cAMP-regulated guanine nucleotide exchange factor 3 (EPAC1) (AID 1645880). Note: nearly all actives have a fitted effect of over 55% in size. Note: potency is the fitted concentration of half-maximal effect. The method, boiled down:
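Nucleotide exchange uses 100 nM EPAC1, 250 nM RAP1B-BODIPY-GDP and 50 uM GDP, with compounds in a concentration-titration series. After 5 min at room temperature, fluorescence (480 nm ex/540 nm em) is read every 5 min for 30 min. Data are normalized to control ATA and DMSO.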
In general terms: Quantitative high-throughput screening tests each substance at several concentrations.

For assay [2] the target is unchanged. Description: Confirmatory qHTS for agonist of cAMP-regulated guanine nucleotide exchange factor 3 (EPAC1) (AID 1645881).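 For activation: EPAC1 catalysed release of BODIPY-GDP from Rap1B seen as fluorescence loss; 100% = effect of cAMP agonist control.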 Note: nearly all actives have a fitted effect of over 75% in size. Note: potency is the fitted concentration of half-maximal effect.
Assay [3] concerns the target Rap guanine nucleotide exchange factor 4 (Homo sapiens) (UniProt Q8WZA2). Description: Confirmatory qHTS for agonist of cAMP-regulated guanine nucleotide exchange factor 4 (EPAC2) (AID 1645884). For activation: % is set by controls: 0 for no effect and ±100 for the full control effect.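 Note: nucleotide exchange releases bodipy-GDP from Rap1 and this lowers its fluorescence; nearly all actives have a fitted effect of over 65% in size.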 Note: potency is the fitted concentration of half-maximal effect.
Assay [4] shares this target. Put plainly: Confirmatory qHTS for antagonist of cAMP-regulated guanine nucleotide exchange factor 4 (EPAC2) (AID 1645885). Note: % is set by controls: 0 for no effect and ±100 for the full control effect; nearly all actives have a fitted effect of over 25% in size.
Assay [5] has as its target Rap guanine nucleotide exchange factor 3 (Homo sapiens) (UniProt O95398). Description: Counterscreen qHTS for antagonist of cAMP-regulated guanine nucleotide exchange factor 3 (EPAC1) (AID 1645888).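 Note: fluorescence loss as bound BODIPY-GDP is released from Rap1B; % of control where 0% means no effect.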 The gist of the method:
(§1)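 Measured: fluorescence of BODIPY-GDP bound to Rap1B, which falls as exchange proceeds. Conditions include 50 uM competing GDP, 5 and 30 min reads, and a later cAMP challenge for antagonist detection.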
For orientation: A counterscreen serves to expose hits that act by an unwanted route or on another target.

Assay [6] shares this target. Description: Counterscreen qHTS for agonist of cAMP-regulated guanine nucleotide exchange factor 3 (EPAC1) (AID 1645889). For activation: % of control where 0% means no effect. Note: nearly all actives have a fitted effect of over 40% in size. Note: potency is the fitted concentration of half-maximal effect. The method, boiled down: as §1
In assay [7] the target is Tumor susceptibility gene 101 protein (Homo sapiens) (UniProt Q99816). Put plainly: qHTS Assay for Iinhibitors of HIV-1 Budding by Blocking the Interaction of PTAP/TSG101: Hit Validation (AID 651600). Note: nearly all actives have a fitted effect of over 70% in size. Note: potency is the fitted concentration of half-maximal effect. The gist of the method:
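Fluorescence polarization binding assay: Tsg101 binding domain (10 uM final) pre-dispensed with compounds, then FITC-labeled PTAP-motif peptide (50 nM final) added; 20 min at r.t. in HEPES pH 7.5 buffer with NaCl, Tween 20, EDTA, TCEP.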

Assay [8] can be described thus: qHTS for Inhibitors of the vitamin D receptor (VDR): Hit Validation using a Texas Red Assay (AID 602201). Note: potency is the fitted concentration of half-maximal effect. The gist of the method: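 Fluorescence polarization (Ex 595/Em 615 nm) of Texas Red (7 nM) with 1.5 uM VDR-LBD and LG19078 (final concentrations). Compounds were incubated for 2 hours at room temperature.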
Assay [9] in a line: AP1 Signaling Pathway (AID 357; active = well fitted curve in either direction with a large enough effect, not every such curve was filed as active; note: % is set by controls: 0 for no effect and ±100 for the full control effect). The method, boiled down:
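AP-1-bla ME-180 cells with beta-lactamase reporter under AP-1 response element, stimulated with EC50 EGF; compounds titrated, 5 hours at 37 degrees Celsius. CCF4 read at 460/530 nm ratio; positive and negative modulators judged by AC50.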

Assay [10] is described as follows: NFAT Signaling Pathway (AID 444; active = well fitted curve in either direction with a large enough effect, not every such curve was filed as active;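 note: carbachol stimulus at about its EC50 of 1 µM final; % is set by controls: 0 for no effect and ±100 for the full control effect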). The following applies: Jurkat NFAT-bla M1, carbachol, beta-lactamase ratio, 5 h; at 17.2 µM (top of the series). The gist of the method: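 Jurkat cells carrying an NFAT-driven β-lactamase reporter and co-transfected muscarinic M1 receptor were treated with compound plus carbachol (1 uM final, an EC50 level) for 5 h at 37 °C. CCF4 loading followed for 1 h at RT; 460/530 nm ratio gave %activity.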

Assay [11] in a line: Stat Signaling Pathway (AID 446; active = well fitted curve in either direction with a large enough effect, not every such curve was filed as active;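 note: ME-180 cervical cancer cells given 40 pM IL-6 alongside compound; SIE-controlled beta-lactamase reporter measured as 460/530 nm FRET emission ratio; % is set by controls: 0 for no effect and ±100 for the full control effect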). The method, boiled down:
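Reporter line: ME-180 cervical carcinoma, SIE-beta-lactamase. Treatment: compound with 40 pM IL-6, 5 hrs, 37 C, in low-serum OPTI-MEM with 10 mM HEPES pH 7.3. Detection: 460/530 nm fluorescence.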

In assay [12] the target is Glucocorticoid receptor (Homo sapiens) (UniProt P04150). Put plainly: GR-GFP Redistribution (AID 450;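 active = compounds whose dose series gives a full or clear partial fitted curve of increased nuclear translocation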; note: potency is the fitted concentration of half-maximal effect). As to conditions: U2OS GR-GFP nuclear translocation, laser cytometry, 2 h.
Assay [13] has as its target DNA dC->dU-editing enzyme APOBEC-3G (Homo sapiens) (UniProt Q9HC16). Description: qHTS for inhibitors of Vif-A3G interactions: Validation (AID 588379). Note: 0% is about no effect. The method, boiled down: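 HeLa cells stably expressing Vif and A3G-eYFP, 700 cells/well, incubated overnight at 37 deg C, then exposed to compound overnight at 37 deg C. Inhibition of Vif-mediated degradation read as increased yellow fluorescence (Ex 488/Em 500-530) by laser-scanning cytometry.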

In assay [14] the target is Cytochrome P450 3A4 (Homo sapiens) (UniProt P08684). Put plainly: qHTS Assay for Activators of Cytochrome P450 3A4 (AID 885). Note: nearly all actives have a fitted effect of over 65% in size. The gist of the method: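 Signal was normalized against complete inhibition by 57 uM ketoconazole. The reaction used 20nM CYP3A4 with 25uM Luciferin-PPXE, 10-min compound preincubation and a 60-min NADPH-supported step at RT.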
A short description of assay [15]: Confirmation and Secondary Assay for Modulators of Hemoglobin Beta Chain Splicing at IVS2 654 locus (AID 910).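 Note: per-well total GFP intensity by laser scanning cytometry after 2-day treatment; % of control where 0% means no effect.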 The method, boiled down:
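HeLa cells stably carrying EGFP interrupted by mutant beta-globin IVS2-654 intron (CMV-driven) were treated with compound for 2 days at 37C; corrected splicing was scored as total peak GFP intensity per well (488 nm excitation, 500-520 nm emission).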

Assay [16] is described as follows: Confirmation and Secondary Assay for Modulators of Hemoglobin Beta Chain Splicing at IVS2 705 locus (AID 930).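 Note: HeLa cells stably expressing the EGFP-705 splicing reporter; GFP fluorescence per well restored by corrected splicing of the IVS2-705 intron in EGFP; % of control where 0% means no effect.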 The method, boiled down:
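Stable HeLa line with EGFP disrupted by mutant beta-globin intron 2 (705). Overnight attachment, then 2 days of compound at 37C, 5% CO2. Signal: peak GFP intensity summed over objects 5-250 µm.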

For assay [17], the target named is Glutathione peroxidase 1 (Homo sapiens) (UniProt P07203). Description: Primary qHTS Assay for Inhibitors of Recombinant Selenoprotein Glutathione Peroxidase 1 (GPX1) (AID 1845191). Note: % is set by controls: 0 for no effect and ±100 for the full control effect; nearly all actives have a fitted effect of over 65% in size. The gist of the method: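 Recombinant GPX1 (10 nM final) was preincubated with compound for 30 min at room temperature, then reacted with 1 mM GSH, 0.5 mM CHP, 0.5 mM NADPH and 100 nM glutathione reductase; NADPH fluorescence (340/450 nm) was read at 0 and 15 min.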
Sequence of Glutathione peroxidase 1 (Homo sapiens) (P07203 whole entry, looked up): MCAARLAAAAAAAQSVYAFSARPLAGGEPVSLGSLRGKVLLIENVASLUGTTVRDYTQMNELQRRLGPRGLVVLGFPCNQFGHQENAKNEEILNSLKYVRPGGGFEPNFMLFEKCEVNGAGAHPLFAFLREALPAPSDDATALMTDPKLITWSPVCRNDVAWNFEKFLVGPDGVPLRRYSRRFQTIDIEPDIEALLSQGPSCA

Sequence of Rap guanine nucleotide exchange factor 4 (Homo sapiens) (Q8WZA2 whole entry, looked up): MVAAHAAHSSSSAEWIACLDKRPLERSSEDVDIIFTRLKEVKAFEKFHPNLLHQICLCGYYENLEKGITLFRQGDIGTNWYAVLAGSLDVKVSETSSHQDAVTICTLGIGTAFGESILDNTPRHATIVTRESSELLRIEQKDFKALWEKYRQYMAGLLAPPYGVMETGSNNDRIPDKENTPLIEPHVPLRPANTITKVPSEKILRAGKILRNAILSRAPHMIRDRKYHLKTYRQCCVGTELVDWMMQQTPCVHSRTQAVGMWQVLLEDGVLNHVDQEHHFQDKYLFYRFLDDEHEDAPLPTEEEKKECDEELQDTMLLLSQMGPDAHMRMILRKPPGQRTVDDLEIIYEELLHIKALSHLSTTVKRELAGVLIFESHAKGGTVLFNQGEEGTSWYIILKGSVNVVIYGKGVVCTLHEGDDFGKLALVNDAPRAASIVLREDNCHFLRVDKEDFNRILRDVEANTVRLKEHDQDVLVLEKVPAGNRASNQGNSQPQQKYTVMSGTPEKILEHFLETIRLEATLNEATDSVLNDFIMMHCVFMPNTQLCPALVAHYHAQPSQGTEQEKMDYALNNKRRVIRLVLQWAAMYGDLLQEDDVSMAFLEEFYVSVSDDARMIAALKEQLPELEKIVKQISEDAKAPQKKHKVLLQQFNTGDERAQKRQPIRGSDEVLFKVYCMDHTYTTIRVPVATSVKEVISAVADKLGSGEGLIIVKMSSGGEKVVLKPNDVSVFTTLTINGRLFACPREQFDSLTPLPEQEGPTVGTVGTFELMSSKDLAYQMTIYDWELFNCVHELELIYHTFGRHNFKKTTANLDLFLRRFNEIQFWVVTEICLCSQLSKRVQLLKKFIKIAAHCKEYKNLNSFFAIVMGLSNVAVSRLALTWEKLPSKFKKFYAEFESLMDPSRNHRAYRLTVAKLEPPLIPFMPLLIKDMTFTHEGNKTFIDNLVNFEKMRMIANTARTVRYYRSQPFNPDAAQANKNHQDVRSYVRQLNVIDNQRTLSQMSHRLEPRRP
Sequence of Rap guanine nucleotide exchange factor 3 (Homo sapiens) (O95398 whole entry, looked up): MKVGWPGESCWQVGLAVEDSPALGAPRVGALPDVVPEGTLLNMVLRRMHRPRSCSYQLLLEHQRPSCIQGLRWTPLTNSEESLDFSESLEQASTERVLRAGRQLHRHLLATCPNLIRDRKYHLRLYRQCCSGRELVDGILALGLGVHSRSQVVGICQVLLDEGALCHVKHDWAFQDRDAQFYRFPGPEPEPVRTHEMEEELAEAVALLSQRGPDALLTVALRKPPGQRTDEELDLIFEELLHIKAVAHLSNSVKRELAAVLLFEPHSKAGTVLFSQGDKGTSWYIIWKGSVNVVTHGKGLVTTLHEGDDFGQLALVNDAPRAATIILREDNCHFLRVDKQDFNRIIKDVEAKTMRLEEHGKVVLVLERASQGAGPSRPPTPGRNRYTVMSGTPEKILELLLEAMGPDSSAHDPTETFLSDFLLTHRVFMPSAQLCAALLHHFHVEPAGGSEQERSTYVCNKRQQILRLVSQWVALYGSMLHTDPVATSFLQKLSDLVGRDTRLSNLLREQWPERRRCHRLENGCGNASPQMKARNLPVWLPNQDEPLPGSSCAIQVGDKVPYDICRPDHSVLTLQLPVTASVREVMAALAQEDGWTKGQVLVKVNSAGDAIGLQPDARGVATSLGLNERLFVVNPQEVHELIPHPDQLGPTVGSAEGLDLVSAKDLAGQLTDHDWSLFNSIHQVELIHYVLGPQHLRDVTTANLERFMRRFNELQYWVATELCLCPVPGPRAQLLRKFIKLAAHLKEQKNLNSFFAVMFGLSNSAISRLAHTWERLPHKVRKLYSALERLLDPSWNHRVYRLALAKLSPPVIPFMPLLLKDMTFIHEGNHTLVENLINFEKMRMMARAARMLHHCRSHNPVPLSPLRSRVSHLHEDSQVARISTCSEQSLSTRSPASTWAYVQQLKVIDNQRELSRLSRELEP
Sequence of Tumor susceptibility gene 101 protein (Homo sapiens) (Q99816 whole entry, looked up, the tested form may be a part): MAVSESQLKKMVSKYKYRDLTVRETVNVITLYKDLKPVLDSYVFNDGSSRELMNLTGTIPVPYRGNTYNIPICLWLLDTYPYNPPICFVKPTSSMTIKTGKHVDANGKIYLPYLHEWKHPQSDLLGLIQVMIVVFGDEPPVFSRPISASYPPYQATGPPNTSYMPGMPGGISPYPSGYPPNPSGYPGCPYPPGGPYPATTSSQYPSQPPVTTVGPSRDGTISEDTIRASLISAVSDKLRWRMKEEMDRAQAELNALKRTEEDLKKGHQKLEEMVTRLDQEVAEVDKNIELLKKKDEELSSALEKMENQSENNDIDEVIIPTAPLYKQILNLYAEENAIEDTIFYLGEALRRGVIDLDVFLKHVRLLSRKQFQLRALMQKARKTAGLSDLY
Sequence of Cytochrome P450 3A4 (Homo sapiens) (P08684 whole entry, looked up): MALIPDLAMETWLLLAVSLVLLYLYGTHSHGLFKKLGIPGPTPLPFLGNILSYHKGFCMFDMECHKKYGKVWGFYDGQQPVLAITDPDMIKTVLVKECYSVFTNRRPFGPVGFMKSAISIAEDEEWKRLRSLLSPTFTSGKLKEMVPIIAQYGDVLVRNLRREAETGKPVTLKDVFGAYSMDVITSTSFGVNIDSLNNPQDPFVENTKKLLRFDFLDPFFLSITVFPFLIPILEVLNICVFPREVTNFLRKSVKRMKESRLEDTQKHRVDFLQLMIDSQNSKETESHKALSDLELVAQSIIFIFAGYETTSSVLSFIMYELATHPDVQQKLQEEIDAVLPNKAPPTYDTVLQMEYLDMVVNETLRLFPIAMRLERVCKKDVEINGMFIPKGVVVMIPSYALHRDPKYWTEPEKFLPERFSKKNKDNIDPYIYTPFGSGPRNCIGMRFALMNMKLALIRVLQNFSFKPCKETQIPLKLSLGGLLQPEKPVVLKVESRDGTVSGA
Sequence of Glucocorticoid receptor (Homo sapiens) (P04150 whole entry, looked up): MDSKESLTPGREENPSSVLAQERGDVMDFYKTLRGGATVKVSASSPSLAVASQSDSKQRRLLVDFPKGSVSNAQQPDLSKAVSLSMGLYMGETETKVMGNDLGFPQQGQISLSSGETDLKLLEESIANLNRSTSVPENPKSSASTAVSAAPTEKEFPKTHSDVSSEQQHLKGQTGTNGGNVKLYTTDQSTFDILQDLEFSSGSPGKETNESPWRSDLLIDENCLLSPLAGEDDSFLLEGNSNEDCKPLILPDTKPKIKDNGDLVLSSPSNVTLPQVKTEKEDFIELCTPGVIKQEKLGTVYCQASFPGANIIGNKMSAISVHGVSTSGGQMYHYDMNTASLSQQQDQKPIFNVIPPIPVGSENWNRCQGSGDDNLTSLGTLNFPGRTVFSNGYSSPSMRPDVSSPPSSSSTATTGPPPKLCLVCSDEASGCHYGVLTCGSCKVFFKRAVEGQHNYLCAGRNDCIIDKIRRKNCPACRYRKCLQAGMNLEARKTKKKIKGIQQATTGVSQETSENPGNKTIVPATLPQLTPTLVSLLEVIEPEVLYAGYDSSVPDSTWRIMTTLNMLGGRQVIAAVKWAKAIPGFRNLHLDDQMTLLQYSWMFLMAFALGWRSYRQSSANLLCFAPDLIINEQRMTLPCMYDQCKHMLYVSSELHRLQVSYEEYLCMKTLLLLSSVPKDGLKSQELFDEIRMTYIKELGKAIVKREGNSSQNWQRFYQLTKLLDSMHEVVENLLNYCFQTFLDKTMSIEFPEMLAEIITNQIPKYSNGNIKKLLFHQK
Sequence of DNA dC->dU-editing enzyme APOBEC-3G (Homo sapiens) (Q9HC16 whole entry, looked up): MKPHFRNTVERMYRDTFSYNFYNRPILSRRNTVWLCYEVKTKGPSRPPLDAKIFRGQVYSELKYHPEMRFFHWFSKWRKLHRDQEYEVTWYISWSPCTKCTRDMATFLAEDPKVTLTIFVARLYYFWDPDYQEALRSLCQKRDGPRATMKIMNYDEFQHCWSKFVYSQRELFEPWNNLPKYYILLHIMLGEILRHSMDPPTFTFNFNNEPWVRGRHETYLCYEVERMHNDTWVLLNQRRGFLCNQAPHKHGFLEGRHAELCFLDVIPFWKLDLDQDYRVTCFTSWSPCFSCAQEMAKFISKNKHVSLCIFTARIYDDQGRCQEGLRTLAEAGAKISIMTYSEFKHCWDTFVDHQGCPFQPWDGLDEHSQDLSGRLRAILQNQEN

As to `O=C1Nc2ccccc2/C1=C/c1nc2ccccc2c(=O)n1-c1ccc(O)cc1`, the Potency in assay [1] was 35.5 µM (active). For the same compound, the Potency entry in assay [2] is “inactive”. The activation is 2.57% [at 17.1 µM, percent relative to cAMP agonist control] in [3] and 1.32% [at 30.8 µM] in [6]. The activity change, negative = inhibition in assay [4] was 0.205% [at 12.7 µM]; in assay [5] it was -7.19% [at 30.8 µM].
For the compound `CCN(CC)C(=O)Cn1cc(C=C2C(=O)N(C)C(=O)N(C)C2=O)c2ccccc21`, the Potency result in [7] and in [2] was “inactive” each time. In addition, in [1], the Potency is 79.4 µM (active). The activation in assay [3] is 4.19% [at 17.1 µM, percent relative to cAMP agonist control]. The activity change, negative = inhibition in assay [4] was 3.22% [at 12.7 µM]; in assay [5], -5.5% [at 30.8 µM].
With `N/C(=N\N=C/c1ccc(-c2ccc(O)c(C(=O)O)c2)o1)N[N+](=O)[O-]`, in assay [1], the Potency is 4.78 µM (active). For the same compound, the Potency result in assay [2] and in assay [3] was “inactive” each time. Besides, the compound was classed as inactive in assay [5].
On to `COC(=O)N1C(c2ccccc2)C1c1ccccc1` (stereo unspecified), for which the Potency result in assay [1] and in assay [2] was “inactive” in each case. For the same compound, the activation in assay [3] is 10.2% [at 17.1 µM, percent relative to cAMP agonist control]. Also, in assay [5], the activity change, negative = inhibition was 4.2% [at 30.8 µM].
On to `CCn1c(O)c(C=Nc2ccc(N3CCOCC3)cc2)c(=O)n(CC)c1=S`, for which the Potency was 9.19 µM (active) in [7] and 112 µM (active) in [3]. Besides, the Potency entry in [1], in [2] and in assay [4] was “inactive” each time. For the same compound, in assay [5], the outcome was inactive.
Consider `O=[N+]([O-])c1ccc(N2CCOCC2)c2c1no[n+]2[O-]`, for which the Potency in [1] was 47.8 µM (active). Moreover, the Potency result in assay [2], in assay [3] and in assay [6] was “inactive” throughout.
Consider `CCOC(=O)[C@]12Cc3ccccc3[C@H]1N(Cc1ccccc1)C(=O)c1cc(OC)ccc12`, for which the Potency result in assay [1] and in assay [2] was “inactive” each time. In addition, the activation is -5.98% [at 17.1 µM, percent relative to cAMP agonist control] in assay [3] and 20.9% [at 30.8 µM] in assay [6]. Moreover, the activity change, negative = inhibition in assay [5] is 2.15% [at 30.8 µM].
Take `O=C(c1ccco1)c1cn(Cc2ccccc2)c2ccccc12`: the Potency result in assay [1], in [2], in assay [3] and in assay [6] was “inactive” each time. The call in assay [5] was inactive.
Take `O=C1NC(=S)NC(=O)C1=Cc1cccn1-c1ccc(O)cc1`: the Potency result in assay [8] and in assay [2] was “inactive” throughout. Moreover, the Potency in assay [1] is 3.55 µM (active). Moreover, the activation in assay [3] is 2.5% [at 17.1 µM, percent relative to cAMP agonist control]. The figures for the activity change, negative = inhibition in [4] and in [5] were -7.44% [at 12.7 µM] and -4.08% [at 30.8 µM], respectively.
Consider `CCN(CC)c1ccc(N=Cc2c(O)n(-c3cc(OC)ccc3OC)c(=O)[nH]c2=O)cc1`, for which the compound was called inactive in assay [9] and in [11]. Besides, the activity change, negative = inhibition in [10] was -6.84%; in assay [4], -9.2% [at 12.7 µM]; in [5], -4.74% [at 30.8 µM]. Moreover, the Potency in assay [12] is over 20.6 µM; in [2] it was 70.8 µM (active). For the same compound, the Potency result in [1] is “inactive”. Besides, the activation in assay [3] is 4.47% [at 17.1 µM, percent relative to cAMP agonist control].
Consider `CCCCNC(=O)c1c(N)n(CCCOC)c2nc3ccccc3nc12`, for which the Potency in [1] is 84.9 µM (active). Besides, the Potency result in assay [2] and in assay [3] was “inactive” throughout. The result in assay [5] was inactive.
For the compound `COC1C(OC(=O)c2ccc(C)[nH]2)C(O)C(Oc2ccc3c(O)c(NC(=O)c4ccc(O)c(CC=C(C)C)c4)c(=O)oc3c2Cl)OC1(C)C` (stereo unspecified), the Potency in assay [1] is 30.1 µM (active). For the same compound, the Potency result in assay [2], in [3] and in assay [6] was “inactive” in each case.
As for `Cc1cccc(N2C(=O)NC(=O)/C(=C\c3cccn3-c3ccc(Cl)cc3)C2=O)c1`, the Potency in assay [1] is 47.8 µM (active). The Potency result in [2], in [3], in assay [4] and in assay [6] was “inactive” each time. Besides, the outcome in assay [5] was inactive.
On to `O=[N+]([O-])c1ccc(CN2CC=C(c3ccccc3)CC2)cc1`, for which the Potency result in assay [1] and in [2] was “inactive” in each case. Moreover, the activation in assay [3] is 0% [at 17.1 µM, percent relative to cAMP agonist control]; in [6], 8.24% [at 30.8 µM]. The activity change, negative = inhibition in assay [4] is 0.463% [at 12.7 µM].
Take `CC(C)CCn1c(=O)c(C(=O)Nc2ccccc2S(N)(=O)=O)c(O)c2ccccc21`: in assay [1], the Potency was 75.7 µM (active). The Potency result in [2], in assay [3] and in assay [6] was “inactive” each time. In assay [5], the result was inactive.
Consider `CN1CC[C@@]2(C)c3cc(O)ccc3N(C)[C@@H]12`, for which the outcome in [13] and in assay [5] was inactive. The Potency entry in assay [1], in [2], in assay [3] and in [4] was “inactive” each time. Also, in assay [6], the Potency is 5.62 µM (active).
Take `Cc1ccccc1N1C(=O)NC(=O)/C(=C\c2ccc3c(c2)CCCN3Cc2ccccc2)C1=O`: the Potency was 28.2 µM (active) in assay [8] and 16.9 µM (active) in [1]. Further, the Potency entry in assay [2] and in [3] was “inactive” in each case. Further, the outcome in assay [5] was inactive.
Take `O=c1nc(/C=C/c2ccc(Cl)cc2Cl)cc(C(F)(F)F)[nH]1`: in assay [1], the Potency is 44.7 µM (active). The Potency entry in assay [2] is “inactive”. In addition, the activation in assay [3] was -2.31% [at 17.1 µM, percent relative to cAMP agonist control]; in assay [6] it was 4.81% [at 30.8 µM]. The activity change, negative = inhibition in [4] is -10% [at 12.7 µM].
With `COC(=O)C1=C(c2cc3ccccc3s2)C[C@@H]2CC[C@H]1N2C(=O)NCc1ccc(C(F)(F)F)cc1`, the Potency result in assay [1], in assay [2], in assay [3], in assay [4] and in [6] was “inactive” throughout.
`Cc1cc(=O)oc2cc(OCC(=O)N3CCC(C(=O)O)(c4ccccc4)CC3)ccc12`: the Potency in [1] is 75.7 µM (active). Also, the Potency result in assay [2] and in [3] was “inactive” each time. Further, the compound was classed as inactive in assay [5].
Regarding `CC(C)=CCCC1(C)C=Cc2c(O)c3c(c(CC=C(C)C)c2O1)OC12C(=CC4CC1C(C)(C)OC2(C/C=C(/C)C(=O)O)C4=O)C3=O` (stereo unspecified), the Potency entry in assay [14], in [15], in [16], in [2], in [3] and in assay [17] was “inactive” in each case. Moreover, in [1], the Potency is 19.8 µM (active).
Regarding `O=c1oc2ccccc2c(O)c1C(c1ccc([N+](=O)[O-])cc1)c1c(O)c2ccccc2oc1=O`, the Potency in assay [1] was 15.8 µM (active). The Potency result in assay [2] is “inactive”. In addition, in assay [3], the activation was 0% [at 17.1 µM, percent relative to cAMP agonist control]. Further, the activity change, negative = inhibition in [5] is -13.4% [at 30.8 µM].
